Measured values published in PubChem BioAssay AID1159580 (chemical genetic matrix, 2015).
Values joined by “and” are separate entries in the source; they are usually repeats but may differ in a detail not shown here. Equal entries are not always repeated. About 2,000 (36%) of roughly 5,500 compounds were called active. Not shown: some 18% with an inconclusive outcome. No stated cut-off is given here; in the data, active means normalized growth mostly below about 0.91 (no sharp cut-off); inconclusive means no clear call, values can overlap the other calls; inactive means mostly above about 0.92. The list shows a part of the results.

Assay: chemical genetic growth profiling, strain panel (AID 1159580);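 further: tested at 20 µM; growth read once vehicle control cultures reached saturation at 30 °C; 1 = growth at the plate median or of vehicle wells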
Conditions: S. cerevisiae deletion strains, growth OD

Measured: normalized growth

COc1ccc2c(c1)[nH]c1c(C)nccc12
inactive: locus YAL013W, strain DEP1, stronger effect = lower value 1.02 | locus YAL021C, strain ccr4, stronger effect = lower value 0.978 | locus YAL026C, strain drs2, stronger effect = lower value 1 | locus YAL030W, strain snc1, stronger effect = lower value 1 | locus YBL061C, strain skt5, stronger effect = lower value 0.993 | locus YBR009C, strain hhf1, stronger effect = lower value 0.992 | locus YBR021W, strain FUR4, stronger effect = lower value 1.03 | locus YBR023C, strain chs3, stronger effect = lower value 1 | locus YBR171W, strain sec66, stronger effect = lower value 0.987 | locus YBR229C, strain ROT2, stronger effect = lower value 1.02 | locus YBR231C, strain swc5, stronger effect = lower value 0.994 | locus YBR279W, strain paf1, stronger effect = lower value 0.991 | locus YCL011C, strain gbp2, stronger effect = lower value 1.01 | locus YCL016C, strain dcc1, stronger effect = lower value 1 | locus YCL029C, strain bik1, stronger effect = lower value 0.968 | locus YCL061C, strain MRC1, stronger effect = lower value 0.994 | locus YCL069W, strain vba3, stronger effect = lower value 0.995 | locus YCR088W, strain abp1, stronger effect = lower value 1 | locus YDL005C, strain med2, stronger effect = lower value 0.994 | locus YDL035C, strain GPR1, stronger effect = lower value 0.998 | locus YDL040C, strain nat1, stronger effect = lower value 0.995 | locus YDL074C, strain BRE1, stronger effect = lower value 1.03 | locus YDL101C, strain DUN1, stronger effect = lower value 1.01 | locus YDL134C, strain PPH21, stronger effect = lower value 1.02 | locus YDL185W, strain tfp1, stronger effect = lower value 0.968 | locus YDL192W, strain arf1, stronger effect = lower value 0.979 | locus YDR001C, strain nth1, stronger effect = lower value 0.991 | locus YDR069C, strain doa4, stronger effect = lower value 0.997 | locus YDR101C, strain arx1, stronger effect = lower value 0.987 | locus YDR137W, strain rgp1, stronger effect = lower value 1.01 | locus YDR150W, strain NUM1, stronger effect = lower value 0.978 | locus YDR159W, strain sac3, stronger effect = lower value 1.01 | locus YDR162C, strain NBP2, stronger effect = lower value 1.02 | locus YDR195W, strain ref2 1.01 | locus YDR297W, strain sur2, stronger effect = lower value 0.999 | locus YDR318W, strain mcm21, stronger effect = lower value 0.986 | locus YDR334W, strain swr1, stronger effect = lower value 0.991 | locus YDR335W, strain msn5, stronger effect = lower value 0.994 | locus YDR388W, stronger effect = lower value 0.98 | locus YDR392W, strain spt3, stronger effect = lower value 0.991 | locus YDR502C, strain sam2, stronger effect = lower value 0.995 | locus YEL003W, strain gim4, stronger effect = lower value 0.988 | locus YEL037C, strain rad23, stronger effect = lower value 0.991 | locus YEL061C, strain CIN8 (second series), stronger effect = lower value 0.99 | locus YEL061C, strain CIN8, stronger effect = lower value 1.01 | locus YER015W, strain faa2, stronger effect = lower value 0.988 | locus YER016W, strain bim1, stronger effect = lower value 0.997 | locus YER110C, stronger effect = lower value 0.969 | locus YER111C, strain swi4, stronger effect = lower value 0.998 | locus YER155C, strain BEM2 (second series), stronger effect = lower value 0.95 | locus YER155C, strain BEM2, stronger effect = lower value 1.01 | locus YER167W, strain BCK2, stronger effect = lower value 1 | locus YFR010W, strain ubp6, stronger effect = lower value 0.982 | locus YGL078C, strain dbp3, stronger effect = lower value 0.972 | locus YGL086W, strain mad1, stronger effect = lower value 0.981 | locus YGL167C, strain pmr1, stronger effect = lower value 0.991 | locus YGL173C, strain kem1, stronger effect = lower value 0.999 | locus YGL227W, strain vid30, stronger effect = lower value 0.984 | locus YGL240W, strain doc1, stronger effect = lower value 0.989 | locus YGL248W, strain PDE1, stronger effect = lower value 1.02 | locus YGL253W, strain hxk2, stronger effect = lower value 0.995 | locus YGR078C, strain PAC10, stronger effect = lower value 1.03 | locus YGR135W, strain pre9, stronger effect = lower value 0.981 | locus YGR229C, strain SMI1, stronger effect = lower value 1.07 | locus YGR252W, strain gcn5, stronger effect = lower value 0.931 | locus YHR013C, strain ard1, stronger effect = lower value 1.01 | locus YHR027C, strain rpn1, stronger effect = lower value 0.991 | locus YHR030C, strain SLT2, stronger effect = lower value 1.01 and 1.02 | locus YHR079C, strain IRE1 (second series), stronger effect = lower value 0.988 | locus YHR079C, strain IRE1, stronger effect = lower value 1.03 | locus YHR094C, strain hxt1, stronger effect = lower value 0.963 | locus YHR129C, strain ARP1, stronger effect = lower value 1.01 | locus YHR142W, strain chs7, stronger effect = lower value 1.01 | locus YHR200W, strain rpn10, stronger effect = lower value 0.97 | locus YIL066C, strain RNR3, stronger effect = lower value 1.02 | locus YIL073C, strain SPO22, stronger effect = lower value 0.887 | locus YIL125W, strain kgd1, stronger effect = lower value 0.986 | locus YIR030C, strain dcg1, stronger effect = lower value 0.994 | locus YJL092W, strain hpr5, stronger effect = lower value 0.996 | locus YJL095W, strain BCK1 (second series), stronger effect = lower value 1 | locus YJL095W, strain BCK1, stronger effect = lower value 1.07 and 1.01 | locus YJL115W, strain asf1, stronger effect = lower value 0.979 | locus YJL129C, strain trk1, stronger effect = lower value 0.987 | locus YJL134W, strain LCB3, stronger effect = lower value 1.01 | locus YJL154C, strain vps35, stronger effect = lower value 1 | locus YJL164C, strain tpk1, stronger effect = lower value 0.997 | locus YJL166W, strain qcr8, stronger effect = lower value 0.991 | locus YJL168C, strain set2, stronger effect = lower value 0.996 | locus YJL187C, strain SWE1 (second series), stronger effect = lower value 1.01 | locus YJR043C, strain POL32, stronger effect = lower value 0.989 | locus YJR066W, strain TOR1, stronger effect = lower value 0.972
